# Source: PubChem
# Most compounds without a hit are left out; they make up all but 5.8% or so of the library.
# RORgamma inh: qHTS for inhibitors of ROR gamma transcriptional activity; Nuclear receptor ROR-gamma (Mus musculus), P51450; Drosophila S2 Gal4-RORgamma UAS-luciferase reporter, 20 h; Potency, µM (titrated, usually from 53.6 µM), without a hit: top-dose activity change, negative = inhibition, most hits filed as inhibitors; hit rate 5.4% among 310,000; AID 2551, 2010; note: potency is the fitted concentration of half-maximal effect; % is set by controls: 0 for no effect and ±100 for the full control effect; nearly all actives have a fitted effect of over 60% in size
# Target sequence (P51450 whole entry, looked up, the tested form may be a part): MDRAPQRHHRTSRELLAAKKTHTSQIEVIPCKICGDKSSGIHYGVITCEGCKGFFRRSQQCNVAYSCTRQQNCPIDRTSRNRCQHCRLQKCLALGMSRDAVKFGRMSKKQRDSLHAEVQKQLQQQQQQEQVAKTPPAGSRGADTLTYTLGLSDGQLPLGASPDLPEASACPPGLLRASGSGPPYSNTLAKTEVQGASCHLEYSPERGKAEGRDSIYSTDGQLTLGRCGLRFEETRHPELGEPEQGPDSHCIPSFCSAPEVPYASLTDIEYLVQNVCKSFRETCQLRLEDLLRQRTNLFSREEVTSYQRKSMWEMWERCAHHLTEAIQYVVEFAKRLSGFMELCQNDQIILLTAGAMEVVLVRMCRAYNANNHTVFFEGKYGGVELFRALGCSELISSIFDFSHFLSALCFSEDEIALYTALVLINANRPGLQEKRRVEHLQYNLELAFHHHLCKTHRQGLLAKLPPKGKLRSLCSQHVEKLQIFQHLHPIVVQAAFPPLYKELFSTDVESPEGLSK
#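 Luciferase reporter read in Schneider cells carrying Gal4-RORγ (mouse) and UAS-Photinus luciferase; cells given compound 1 h before 700 uM copper sulfate induction, then incubated 20 h at ambient temperature.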
# VP16 counter: VP16 counterscreen qHTS for inhibitors of ROR gamma transcriptional activity. Drosophila S2 Gal4-VP16 UAS-luciferase, luminescence, 20 h. hit rate 3.5% among 310,000. Potency, µM (top dose mostly 53.6 µM), for the others: at the top dose activity, negative = inhibition, usual class: inhibitors. AID 2546, 2010;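 note: Gal4-VP16 expression switched on by copper sulfate through the metallothionein promoter; potency is the fitted concentration of half-maximal effect; % is set by controls: 0 for no effect and ±100 for the full control effect; nearly all actives have a fitted effect of over 50% in size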
# TRPV1 agonist: HTS Assay for Compounds that Act as Agonists of the Vanilloid Receptor 1; activation, % at 8.33 µM; AID 540275, 2011; TRPV1-expressing cells, Fluo-8 calcium influx, agonist mode; Transient receptor potential cation channel subfamily V member 1 (Homo sapiens), Q8NER1; hit rate 0.19% among 320,000; in the data active = activation above about 80%; inconclusive = between about 30% and that limit; note: 0% is about no effect
#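 TRPV1-expressing cells were cultured overnight at 35.5C and loaded with Fluo-8 calcium dye for 40 to 90 min at room temperature. After a 10 s baseline, compound was added and calcium influx was read kinetically for 3 min (ex 480/em 520 nm).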
# uPA generation: qHTS for Inhibitors of Cell Surface uPA Generation; cell surface uPA generation assay, qHTS; Potency, µM (doses to about 38.3 µM), inactives show at the highest dose activity change, negative = inhibition, actives largely listed as inhibitors; hit rate 0.31% among 330,000; active = well fitted inhibition curve with a large enough effect; inconclusive = small, poorly fitted or top-dose-only effect; inactive = no such curve, though single readings can be large or run the other way; tested in mouse RAW 264.7 cells; note: potency is the fitted concentration of half-maximal effect; % is set by controls: 0 for no effect and ±100 for the full control effect; nearly all actives have a fitted effect of over 55% in size
# TRPV1 PAM: HTS Assay for Compounds that Act as Potentiators of the Vanilloid Receptor 1 | Transient receptor potential cation channel subfamily V member 1 (Homo sapiens), Q8NER1 | TRPV1-expressing cells, Fluo-8 calcium influx, capsaicin EC20 potentiation | potentiation, % at 8.33 µM | hit rate 0.02% among 320,000 | AID 540277, 2011; in the data active = potentiation above about 80%; inconclusive = between about 30% and that limit; note: 0% is about no effect
#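 TRPV1-expressing cells were cultured overnight at 35.5C and loaded with Fluo-8 calcium dye for 40 to 90 min at room temperature. After a 10 s baseline, compound was added and calcium influx was read kinetically for 3 min (ex 480/em 520 nm).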
# * marks the source's active call; other numbers are inactive results; ? = inconclusive; / = not tested or not shown; [ ] = another dose, or the depositor's remark. Unless noted, calls come from the whole dose curve; as a rule, active = well fitted curve in the direction sought with a large enough effect; inconclusive = small, poorly fitted or top-dose-only effect, or another doubt; inactive = no such curve, though single readings can be large; an effect the other way counts as inactive or inconclusive.
SMILES,RORgamma inh,VP16 counter,TRPV1 agonist,uPA generation,TRPV1 PAM
CC(C)(C)OC(=O)CNC(=O)c1[nH]cnc1C(=O)NC(c1ccccc1)c1ccccc1,6.3µM*,?,?,13%,-15
Cc1ccc(S(=O)(=O)/N=C2\C=C(Nc3ccc(O)cc3)C(=O)c3ccccc32)cc1,/,/,/,-13%,/
O=C(N/N=C/c1cc([N+](=O)[O-])ccc1O)c1ccc(COc2ccc3c(c2)CCC3)o1,2.2µM*,1.4µM*,9,-11%,-7
O=C(Nc1nc2ccc(F)cc2s1)c1ccccn1,0.71µM*,1.6µM*,?,-18%,-1
CN(C)CC(CCC(CN(C)C)C(=O)c1ccccc1)C(=O)c1ccccc1 (stereo not drawn),7.1µM*,10µM*,2,-7%,2
CCc1nnc(NC(=O)c2ccc(S(=O)(=O)N(CCOC)CCOC)cc2)o1,2.2µM*,6.3µM*,-1,-1%,16
CC1CCN(S(=O)(=O)c2ccc(S(=O)(=O)N3CCCC3)cc2)CC1,-1%,2%,-3,9%,-4
COc1cc(NC(=S)NC(=O)CCc2ccccc2)cc(OC)c1,0.56µM*,7.1µM*,-3,-18%,7
CN1/C(=C\C(=O)COC(=O)Cn2nnc(-c3ccccc3)n2)C(C)(C)c2ccccc21,32%,28µM*,5,-3%,-12
COC(=O)Cc1cc(=O)n2[nH]c(C)c(-c3ccccc3)c2n1,3.5µM*,4µM*,-6,1%,0
Cc1cc(CNC(=O)[C@]2(C(F)(F)F)C[C@H](CCC3CCCCC3)CCCO2)nn1C,-13%,3%,/,/,/
O=C(O)c1ccc(/C=N/NC(=O)C2CC2(c2ccccc2)c2ccccc2)cc1 (stereo not drawn),-26%,7%,1,/,6
Cc1ccn2cc(-c3ccc4c(c3)NC(=O)CO4)nc2c1,-44%,-29%,1,?,5
Cc1cc(C(=O)c2ccc3ccccc3c2)c(C)o1,/,/,/,3%,/
COc1cccc(NC(=O)CSc2nnc(-c3cc(C)n(-c4ccccc4)c3C)o2)c1,10µM*,11µM*,22,-5%,2
COC(=O)C(NS(=O)(=O)CCl)C(C)C (stereo not drawn),4%,0%,/,/,/
O=C(O)CNC(=O)CC1S/C(=N/N=C2/NC(=O)CS2)NC1=O (stereo not drawn),-17%,-11%,0,-1%,1
O=[N+]([O-])c1ccc(S(=O)Cc2ccccc2)c([N+](=O)[O-])c1 (stereo not drawn),/,/,/,-12%,/
COC(=O)N[C@@H](/C=C/c1ccccc1)[C@@H](C)[N+](=O)[O-],11%,-1%,/,/,/
COc1ccc(NC(=O)C2CCCN(c3nccc(C)n3)C2)cc1 (stereo not drawn),-21%,-3%[10 µM],94*,2%,22
CCOC(=O)C1=C(COC(=O)c2ccc(Br)o2)NC(=O)NC1C (stereo not drawn),1%,7%,7,2%,-2
O=C(N/N=C/c1cc(Br)c(Br)o1)c1cccnc1,?,?,5,-9%,-11
CCn1c(NCc2cccs2)nc2ccccc21,-3%,1%,0,-4%,-2
C=CCn1c(-c2cc(-c3ccccc3)sc2N)n[nH]c1=S,2.2µM*,10µM*,17,3%,-5
Cc1nn(-c2ccccc2)c(C)c1/C=N/n1c(-c2ccncc2)n[nH]c1=S,-28%,1%,-4,-9%,14
SMILES,RORgamma inh,VP16 counter,TRPV1 agonist,uPA generation,TRPV1 PAM
Cc1ccc(C(C)NC(=O)C2CCCC2)c(C)c1 (stereo not drawn),7%,-10%,10,2%,-22
Cc1ccc(-n2c(=S)[nH]c3c(oc4ccccc43)c2=O)cc1C,1.4µM*,1.8µM*,-2,-4%,-22
COc1ccc(-n2c(Cc3cccn3C)nnc2SCC(=O)Nc2cccc(OC)c2)cc1,8%,-9%,-1,16%,-2
O=C(Cc1ccccc1F)Nc1nc(-c2cccs2)cs1,?,?,81*,3%,-2
O=C(NNc1ccc([N+](=O)[O-])cc1)c1ccccc1Cl,19%,-16%,14,-5%,6
Nc1nc2ccc(S(=O)(=O)N3CCCCC3)cc2s1,13µM*,?,3,1%,-11
CC1=NN(c2ccc(C(=O)OC(C)C)cc2)C(=O)/C1=C\C=C\c1ccco1,14µM*,?,-1,-4%,-7
COc1ccc(CC2(CO)CCN(C(C)Cc3ccc(Cl)cc3)CC2)cc1 (stereo not drawn),0%,-13%,0,-4%,2
O=C(c1cc(-c2ccc3c(c2)OCO3)on1)N1CCCCC1,?,11µM*,?,-3%,-9
COc1cc2[nH]c(=S)n(Cc3cccs3)c(=O)c2cc1OC,?,-15%,-4,6%,11
O=C(COC(=O)CCC1CCCC1)Nc1ccccc1Br,/,/,18,12%,6
FC(F)(F)c1cccc(CNC(=S)Nc2ccccc2)c1,5.6µM*,-18%[10 µM],?,0%,-9
O=C(N/N=C\c1ccco1)c1cncc(Br)c1,?,?,2,/,21
c1ccc(C2Nc3ccccc3-c3nc4ccccc4n32)nc1 (stereo not drawn),8.9µM*,-9%,-5,-2%,-6
COC(=O)c1c(N)sc(C(=O)N2CCOCC2)c1C,1%,-1%,2,-2%,25
